# Laboratory results taken from PMC4552634, “A New Set of Chemical Starting Points with Plasmodium falciparum Transmission-Blocking Potential for Antimalarial Drug Discovery” (PLoS ONE, 2015).
# In all, about 13,000 compounds went through this assay and about 3,200 (25%) showed an effect of 50% or more. This is one part of the list.
# Tested on: P. falciparum stage V gametocytes
# Set-up: BacTiter-Glo ATP luminescence viability of purified stage V gametocytes in 384-well plates, per cent inhibition versus DMSO
# Details: 48 h, 5 µM; inhibitor
row,Structure (SMILES),% Inhibition [%]
1,CCOc1cc2c(cc1OCC)C(c1ccc(O)c(Cl)c1)NCC2 (stereo not shown) [TCMDC-125439],10.77
2,c1ccc(CCNCc2ccc(-c3cccc(CNc4ccc5ncccc5c4)c3)cc2)cc1 [TCMDC-140720],4.928
3,NCc1ccc(CNCc2cccc(-c3ccc(-c4nc5cc(C(F)(F)F)ccc5[nH]4)cc3)c2)cc1 [TCMDC-132811],93.89
4,O=C(/C=C/c1ccc(Cl)c(Cl)c1)NCCCCCN1CCCN(C(=S)Nc2ccc(Cl)cc2)CC1 [TCMDC-135893],2.458
5,COc1ccc2cc(-c3nc(-c4c(Cl)cccc4Cl)[nH]c3-c3ccnc(NCCCN4CCCCC4C)c3)ccc2c1 (stereo not drawn) [TCMDC-141247],95.77
6,CCCCOc1c(CCC)cc(Cc2cnc(N)nc2N)cc1CCC [TCMDC-137692],-41.23
7,CCn1c(=O)c(C(=O)Nc2cc(Cl)c(OC)cc2OC)nc2ccccc21 [TCMDC-125064],-72.41
8,Cc1cnc(Nc2cccnc2)nc1Nc1ccccc1C(=O)NC(C)C [TCMDC-134207],8.943
9,NS(=O)(=O)c1cncc(-c2ccc3nccc(-c4cn[nH]c4)c3n2)c1 [TCMDC-134293],66.05
10,Fc1ccc2[nH]c(-c3ccc(-c4ccc(CNCCc5ccncc5)cc4)cc3)nc2c1.O=C(O)C(F)(F)F [TCMDC-132851],-25.93
11,Cc1cccc2nc(-c3ccc(-c4ccc(CN5CCC(N)C5)cc4)s3)[nH]c12.O=C(O)C(F)(F)F (stereo not drawn) [TCMDC-133862],94.82
12,c1ccc(OCCCCN2CCCCC2)cc1 [TCMDC-124256],16.85
13,N#Cc1cccc(-c2cnc(N)c(-c3nc4ccc(S(N)(=O)=O)cc4[nH]3)c2)c1 [TCMDC-138816],7.84
14,O=C(NCCN1CCCc2ccccc21)C1CCN(c2nc(-c3ccc(Cl)cc3)no2)CC1 [TCMDC-125165],5.616
15,CNC(=O)c1cnc(Nc2ccc(N3CCN(C)CC3)c(C)c2)nc1NC [TCMDC-134162],36.76
16,O=C(Nc1ccc(F)c(Cl)c1)c1cc([N+](=O)[O-])cc2cn[nH]c12 [TCMDC-123694],-9.121
17,O=C(N/C=N/c1cc([N+](=O)[O-])c(-c2ccncc2)n1-c1ccccc1)c1cccc(O)c1 [TCMDC-125648],-19.59
18,O=C(/C=C/c1ccc(Cl)c(Cl)c1)N1CCC(CN2CCC(Cc3cc4ccccc4[nH]3)CC2)CC1 [TCMDC-140231],13.2
19,Cc1cc(NN=Cc2ccc(Cl)cc2)c2ccccc2n1 [TCMDC-123979],12.17
20,CCOC(=O)c1cn(CC)c2cc(OCc3ccccc3)ccc2c1=O [TCMDC-141680],0.3884

row,Structure (SMILES),% Inhibition [%]
1,CN(CCCNc1ccc(C(=O)Nc2ccc(C(F)(F)F)cc2)cc1[N+](=O)[O-])Cc1ccccc1 [TCMDC-125682],-31.17
2,Cc1nc(N)nc(N)c1-c1ccc(Cl)cc1 [TCMDC-138984],-0.9845
3,CCN1CCC2(c3cccc(OC)c3)Cc3nc4ccccc4c(-c4ccccc4)c3CC2C1 (stereo not shown) [TCMDC-138968],77.57
4,Cc1cc(Nc2ccc(O)cc2)nc2cccc(O)c12 [TCMDC-124414],-26.97
5,CC1(C)N=C(N)N=C(N)N1c1ccccc1 [TCMDC-123984],-31.19
6,CN(C)C(=O)CC(=O)NCc1cccc(Cl)c1 [TCMDC-131747],5.736
7,O=C(NCc1ccc(Cl)c(Cl)c1)c1ccc(C2CCN(Cc3ccc4nc[nH]c4c3)CC2)cc1 [TCMDC-133069],-61.63
8,Cc1ccc(C2(CN3CCC(NC(=O)c4ccn[nH]4)CC3)CCCCC2)cc1 [TCMDC-124839],64.93
9,Cc1cccc(CN2CCCN(Cc3cccc(C(=O)Nc4ccc(C(C)(C)C)cc4)c3)CC2)c1 [TCMDC-135984],-91.41
10,COc1ccc2nccc(NC(=O)OC3CCC(NCc4ccc5c(n4)NC(=O)CS5)CC3)c2c1 (stereo not shown) [TCMDC-141555],-20.26
11,CN1CCC(N2CCN(Cc3cccc(-c4cccc(-c5nc6ccccc6[nH]5)c4)c3)CC2)CC1 [TCMDC-133878],70.79
12,O=C(/C=C/c1ccc(F)c(Br)c1)NCCCCCN1CCC(c2c[nH]c3ccccc23)CC1 [TCMDC-139235],-23.07
13,Cc1cccc2nc(-c3ccc(-c4ccc(CN5CCN(C6CCN(C)CC6)CC5)cc4)s3)[nH]c12 [TCMDC-133866],107
14,COc1ccc(-c2ccc([N+](=O)[O-])cc2C(=O)NCC(C)Oc2ccc(C(F)(F)F)cc2)cc1 (stereo not shown) [TCMDC-132304],94.55
15,Cn1nccc1C(=O)NCCNCc1cccc(-c2cccc(-c3nc4cc(F)ccc4[nH]3)c2)c1.O=C(O)C(F)(F)F [TCMDC-133020],-34.05
16,O=[N+]([O-])c1cccc(-n2nc(NCc3ccc(Cl)cc3)nc2-c2ccc(F)c(C(F)(F)F)c2)c1 [TCMDC-133541],77.17
17,CN(C)CCCOc1cc(NC(=O)Nc2ccc(-c3ccncc3)c3ccccc23)ccc1I [TCMDC-139136],21.74
18,c1cc(Cc2ccc(Nc3c4ccccc4nc4ccccc34)cc2)cc(Nc2c3ccccc3nc3ccccc23)c1 [TCMDC-137793],84.71
19,O=C(NC1CCC(CN2CCC(c3c[nH]c4ccccc34)CC2)CC1)c1ccc(-c2cc(C(F)(F)F)ccc2Cl)o1 (stereo not shown) [TCMDC-140350],-5.918
20,O=S(=O)(c1ccccc1C(F)(F)F)C1CC2CCC(C1)N2S(=O)(=O)c1ccc(Cl)c(C(F)(F)F)c1 (stereo not drawn) [TCMDC-134268],33.38
